Measurements published in the supplement of paper PMC11060735.
“And” between values parts separate entries of the source, which are not always exact repeats. Equal values may be shown once. Where a name gives a salt, the structure may show the parent alone. Among all 1,800 compounds or so, about 50 (3%) showed activity. This excerpt belongs to a sample that is enriched for actives. Unmarked numbers belong to inactive results.

tested on: mouse p16Ink4a+/- lung fibroblasts (INKBRITE, bleomycin-injured); test: percentage of GFP+ (p16Ink4a+) fibroblasts among all cells in well; higher = less depletion of p16Ink4a+ cells, active = 20 or less; settings: 1 µM; 3 days

SMILES | percentage of GFP+
CCn1cc(C(=O)O)c(=O)c2cc(F)c(N3CCNC(C)C3)c(F)c21 (stereo unspecified) [Lomefloxacin] | 44%
Cc1cc(C2CCCCC2)n(O)c(=O)c1 [Ciclopirox] | 29.6% and 35.5%
CCNC1=N[C@@H]2[C@@H](O)[C@H](O)[C@@H](CO)O[C@@H]2S1 [Thiamet G] | 56.9%
CCCOc1ccc(C(=O)OCCN(CC)CC)cc1N [Proparacaine] | 37.1%
CC(=O)O[C@H]1C[C@@H]2CC[C@@H]3[C@H](CC[C@@]4(C)[C@H]3C[C@H]([N+]3(C)CCCCC3)[C@@H]4OC(C)=O)[C@@]2(C)C[C@@H]1N1CCCCC1 [Vecuronium] | 47%
CN(NC(=O)CC(=O)NN(C)C(=S)c1ccccc1)C(=S)c1ccccc1 [Elesclomol] | 12% (active)
CCC[C@H](NC(=O)/C(C#N)=C/c1cccc(Br)n1)c1ccccc1 [Degrasyn] | 13.1% (active)
C=CC(=O)Nc1cccc(Sc2nc(Nc3ccc(N4CCN(C)CC4)cc3)ncc2Cl)c1 | 46.3%
OC(CC1c2ccccc2-c2cncn21)C1CCCCC1 (stereo unspecified) | 43%
COc1cc(NC(=O)c2ccc(-c3ccc(Cl)cc3)o2)cc(OC)c1 | 52%
CC(=O)C1=C(O)C=C2Oc3c(C(C)=O)c(O)c(C)c(O)c3[C@]2(C)C1=O [(+)-Usniacin] | 45.5%
COc1ccc(C[C@H](NC(=O)[C@H](C)NC(=O)CN2CCOCC2)C(=O)N[C@@H](Cc2ccccc2)C(=O)[C@]2(C)CO2)cc1 | 11.6% (active)
CC(C)(C#N)c1cc(Cn2cncn2)cc(C(C)(C)C#N)c1 [Anastrozole] | 45.5%
COc1ccc(-c2cc(=O)c3c(O)cc(O)cc3o2)cc1O [Diosmetin] | 42.4%
OCCn1cc(-c2cnc3nnn(Cc4ccc5ncccc5c4)c3n2)cn1 | 41.7%
COc1ccc([C@@H]2CC(=O)c3c(O)cc(O)cc3O2)cc1O [Hesperetin] | 47.8%
CN1CCc2c(c3ccccc3n2Cc2ccc(C(=O)NO)cc2)C1 [Tubastatin A HCl] | 53.9% and 45%
CC(C)(C)c1cc(/C=C(\C#N)C(N)=S)cc(C(C)(C)C)c1O [Tyrphostin] | 50.3%
Cn1cc(/C=C/C(=O)c2cccc(F)c2)cc1/C=C/C(=O)NO | 54%
C[C@H](NC(=O)/C(C#N)=C/c1cccc(Br)n1)c1ccccc1 | 43%
Cn1c(=O)c(F)c(Nc2ccc(I)cc2F)c2c(=O)n(C[C@@H](O)CO)cnc21 | 28.4%

SMILES | percentage of GFP+
O=C(Nc1ccc(OC(F)(F)F)cc1)c1sccc1NCc1ccnc2ccccc12 | 30.4%
CCOC(=O)N1CCC(=C2c3ccc(Cl)cc3CCc3cccnc32)CC1 [Loratadine] | 54.5%
CC(=O)O/N=C1/C(=O)N(Cc2cc(Cl)ccc2Cl)c2ccc(Cl)cc21 | 51.6%
C[C@@]1(c2cc(-c3cncnc3)c(F)cc2F)CCSC(N)=N1 | 36.4%
CC(C)(C)c1ccc(C(=O)CCCN2CCC(OC(c3ccccc3)c3ccccc3)CC2)cc1 [Ebastine] | 56.5%
CC(=O)[C@]1(O)Cc2c(O)c3c(c(O)c2[C@@H](O[C@H]2C[C@H](N)[C@H](O)[C@H](C)O2)C1)C(=O)c1ccccc1C3=O [Idarubicin, Idarubicin Hydrochloride] | 19.9% (active)
COc1cc([C@@H]2c3cc4c(cc3[C@@H](O[C@@H]3O[C@@H]5CO[C@@H](C)O[C@H]5[C@H](O)[C@H]3O)[C@H]3COC(=O)[C@H]23)OCO4)cc(OC)c1O [Etoposide] | 19.3% (active)
N=C(N)N/N=C/c1c(Cl)cccc1Cl [Guanabenz] | 49.3%
COC(=O)CCSCc1ccc(-c2onc(C)c2NC(=O)OC(C)c2ccccc2Cl)cc1 (stereo unspecified) | 43.9%
CCC(CC)CC1(C(=O)Nc2ccccc2SC(=O)C(C)C)CCCCC1 [Dalcetrapib] | 37.6%
NC(=O)c1noc([C@H](CCCC2CCCCC2)CC(=O)NO)n1 | 47%
COC(=O)[C@H](Cc1ccccc1)NC(=O)[C@@H](N)CC(=O)O [Aspartame] | 44.2%
O=C(O)CCCc1c[nH]c2ccccc12 [3-Indolebutyric Acid] | 48.2%
CC[C@]1(O)C[C@@H]2CN(CCc3c([nH]c4ccccc34)[C@@](C(=O)OC)(c3cc4c(cc3OC)N(C=O)[C@@H]3C45CCN4CC=C[C@](CC)([C@H]45)[C@@H](OC(C)=O)[C@]3(O)C(=O)OC)C2)C1 (stereo partly drawn) [Vincristine] | 16.5% (active)
O=C(Cc1ccc(-c2ccc(OCCN3CCOCC3)cc2)cn1)NCc1ccccc1 | 30.9%
O=C(Nc1ccccc1Br)N[C@@H]1CCN(c2ccc(C(F)(F)F)cn2)C1 | 39.1%
O=C(O)c1ccc2c(c1)nc(Nc1cccc(Cl)c1)c1ccncc12 [Silmitasertib] | 43.8%
CN(C)CCN(Cc1ccccc1)c1ccccn1 [Tripelennamine] | 45.6%
N#CC1(c2ccc(NC(=O)c3cccnc3NCc3ccncc3)cc2)CCCC1 [Apatinib] | 28%
C=CCNC(N)=S [Allylthiourea] | 35%
